Records with an inconclusive call do not appear. Where a call stands in place of a potency, no number is given. Unmarked numbers belong to inactive results. Active and inactive are the calls of the source. Calls follow the shape of the dose curve; as a rule, active = well fitted curve in the direction sought with a large enough effect; inconclusive = small, poorly fitted or top-dose-only effect, or another doubt; inactive = no such curve, though single readings can be large; an effect the other way counts as inactive or inconclusive.
tested on: Zika virus NS2B-NS3 protease (unlinked); assay: Optimization of GU AMC qHTS for Zika virus inhibitors: Unlinked NS2B-NS3 protease assay (AID 1347151); conditions: recombinant ZIKV NS2B-NS3 protease, fluorogenic AMC substrate; series mostly up to 52.5 µM; also: nearly all actives have a fitted effect of over 80% in size; also: potency is read from the fitted curve at half-maximal effect
Outline: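 Fluorescence read-out (340 nm ex / 450 nm em) of AMC peptide cleavage, taken immediately and after 15 min at room temperature (~20% conversion). Enzyme was the unlinked NS2B–NS3 complex at 25 nM in Tris pH 8.0 buffer.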

| SMILES | Potency |
| --- | --- |
| OC(CCN1CCCCC1)(c1ccccc1)C1CCCCC1 (stereo unspecified) | inactive |
| CNCCC(Oc1ccccc1OC)c1ccccc1 (stereo unspecified) | inactive |
| C[N+](C)(C)CCOC(N)=O | inactive |
| CCN(Cc1ccncc1)C(=O)C(CO)c1ccccc1 (stereo unspecified) | inactive |
| CC(C)(C)c1ccc(C(=O)CCCN2CCC(OC(c3ccccc3)c3ccccc3)CC2)cc1 | inactive |
| C[C@@H](O)[C@H]1C(=O)N2C(C(=O)O)=C(SCCN=CN)C[C@H]12 | inactive |
| Nc1nc(N)c2nc(-c3ccccc3)c(N)nc2n1 | inactive |
| O=C1NCN(c2ccccc2)C12CCN(CCCC(c1ccc(F)cc1)c1ccc(F)cc1)CC2 | inactive |
| C[C@]12CCC(=O)C=C1CC[C@@H]1[C@@H]2C(=O)C[C@@]2(C)[C@H]1CC[C@]2(O)C(=O)CO | inactive |
| NC(=O)c1cn(Cc2c(F)cccc2F)nn1 | inactive |
| CC(=O)Nc1nnc(S(N)(=O)=O)s1 | inactive |
| CN(C(=O)CCCOc1ccc2[nH]c(=O)ccc2c1)C1CCCCC1 | 26.7 µM (active) |
| CN1C[C@H](C(=O)N[C@]2(C)O[C@@]3(O)[C@@H]4CCCN4C(=O)[C@H](Cc4ccccc4)N3C2=O)C[C@@H]2c3cccc4[nH]cc(c34)C[C@H]21 | inactive |
| CC(C)COCC(CN(Cc1ccccc1)c1ccccc1)N1CCCC1 (stereo unspecified) | inactive |
| COc1cc(Cc2cnc(N)nc2N)cc(OC)c1OC | inactive |
| CCn1ccnc1CC1COc2ccccc2O1 (stereo unspecified) | inactive |
| C=CCc1ccccc1OCC(O)CNC(C)C (stereo unspecified) | inactive |

| SMILES | Potency |
| --- | --- |
| O=C(O)CN(CCN(CC(=O)O)CC(=O)O)CCN(CC(=O)O)CC(=O)O | inactive |
| C[n+]1cc2c3c(ccc2c2ccc4cc5c(cc4c21)OCO5)OCO3 | 5.97 µM (active) |
| CC(C)NNC(=O)c1ccncc1 | inactive |
| Cc1ccc(/C(=C\CN2CCCC2)c2ccccn2)cc1 | inactive |
| CN/C(=C\[N+](=O)[O-])NCCSCc1ccc(CN(C)C)o1 | inactive |
| C[C@]12CC[C@@H]3c4ccc(O)cc4C[C@@H](CCCCCCCCCS(=O)CCCC(F)(F)C(F)(F)F)[C@H]3[C@@H]1CC[C@@H]2O (stereo partly specified) | inactive |
| CCCOc1ccccc1-c1nc2n[nH]nc2c(=O)[nH]1 | inactive |
| C[C@]12C=CC(=O)C=C1CC[C@H]1[C@@H]3C[C@@H](O)[C@](O)(C(=O)CO)[C@@]3(C)C[C@H](O)[C@@]12F | inactive |
| CCOC(=O)C1=C(C)NC(C)=C(C(=O)OC)C1c1cccc(Cl)c1Cl (stereo unspecified) | 26.7 µM (active) |
| NCCCNCCSP(=O)(O)O | inactive |
| COC(=O)[C@H]1[C@H]2C[C@@H]3c4[nH]c5cc(OC)ccc5c4CCN3C[C@H]2C[C@@H](OC(=O)c2cc(OC)c(OC)c(OC)c2)[C@@H]1OC | 15 µM (active) |
| CC(=O)Oc1cc(C(C)C)c(OCCN(C)C)cc1C | inactive |
| Cc1nc2c([nH]1)c(=O)n(C)c(=O)n2Cc1ccco1 | inactive |
| COCCc1ccc(OCC(O)CNC(C)C)cc1 (stereo unspecified) | inactive |
| c1cc(CN2CCCCC2)cc(OCCCNc2nc3ccccc3s2)c1 | inactive |
| O=C(CCNNC(=O)c1ccncc1)NCc1ccccc1 | inactive |

tested on: Zika virus NS2B-NS3 protease; assay: Primary screen GU AMC qHTS for Zika virus inhibitors (AID 1347154); conditions: Zika NS2B-NS3 unlinked protease, AMC fluorogenic substrate; series mostly up to 54.1 µM; also: nearly all actives have a fitted effect of over 70% in size
Outline: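 Fluorogenic AMC-substrate cleavage by noncovalent NS2B-NS3 protease complex (25 nM, pH 8.0 Tris buffer with Tween 20) followed for 15 minutes at room temperature (~20% conversion). Percent inhibition from ex340/em450 signal change, fitted by 4-parameter Hill equation.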

| SMILES | outcome | activity change, negative = inhibition |
| --- | --- | --- |
| CNCCC(Oc1ccccc1OC)c1ccccc1 (stereo unspecified) | inactive | – |
| C[N+](C)(C)CCOC(N)=O | inactive | – |
| CCN(Cc1ccncc1)C(=O)C(CO)c1ccccc1 (stereo unspecified) | inactive | – |
| C[C@@H](O)[C@H]1C(=O)N2C(C(=O)O)=C(SCCN=CN)C[C@H]12 | inactive | – |
| C[C@]12CCC(=O)C=C1CC[C@@H]1[C@@H]2C(=O)C[C@@]2(C)[C@H]1CC[C@]2(O)C(=O)CO | inactive | – |
| CCOC(=O)c1cnc2c(cnn2CC)c1NN=C(C)C | inactive | – |
| NC(=O)c1cn(Cc2c(F)cccc2F)nn1 | inactive | – |
| CC(=O)Nc1nnc(S(N)(=O)=O)s1 | inactive | – |
| CN1C[C@H](C(=O)N[C@]2(C)O[C@@]3(O)[C@@H]4CCCN4C(=O)[C@H](Cc4ccccc4)N3C2=O)C[C@@H]2c3cccc4[nH]cc(c34)C[C@H]21 | inactive | – |
| CC(C)COCC(CN(Cc1ccccc1)c1ccccc1)N1CCCC1 (stereo unspecified) | inactive | – |
| COc1cc(Cc2cnc(N)nc2N)cc(OC)c1OC | inactive | – |
| CCn1ccnc1CC1COc2ccccc2O1 (stereo unspecified) | inactive | – |
| C=CCc1ccccc1OCC(O)CNC(C)C (stereo unspecified) | inactive | – |
| O=C(O)CN(CCN(CC(=O)O)CC(=O)O)CCN(CC(=O)O)CC(=O)O | inactive | – |
| C[n+]1cc2c3c(ccc2c2ccc4cc5c(cc4c21)OCO5)OCO3 | inactive | – |
| CC(C)NNC(=O)c1ccncc1 | inactive | – |
| Cc1ccc(/C(=C\CN2CCCC2)c2ccccn2)cc1 | inactive | – |
| CN/C(=C\[N+](=O)[O-])NCCSCc1ccc(CN(C)C)o1 | inactive | – |
| C[C@]12CC[C@@H]3c4ccc(O)cc4C[C@@H](CCCCCCCCCS(=O)CCCC(F)(F)C(F)(F)F)[C@H]3[C@@H]1CC[C@@H]2O (stereo partly specified) | inactive | – |
| CCCOc1ccccc1-c1nc2n[nH]nc2c(=O)[nH]1 | inactive | – |
| C[C@]12C=CC(=O)C=C1CC[C@H]1[C@@H]3C[C@@H](O)[C@](O)(C(=O)CO)[C@@]3(C)C[C@H](O)[C@@]12F | inactive | – |
| NCCCNCCSP(=O)(O)O | – | -3.39% [at 6.83 µM] |
| COC(=O)[C@H]1[C@H]2C[C@@H]3c4[nH]c5cc(OC)ccc5c4CCN3C[C@H]2C[C@@H](OC(=O)c2cc(OC)c(OC)c(OC)c2)[C@@H]1OC | inactive | – |
| CC(=O)Oc1cc(C(C)C)c(OCCN(C)C)cc1C | inactive | – |
| Cc1nc2c([nH]1)c(=O)n(C)c(=O)n2Cc1ccco1 | inactive | – |
| COCCc1ccc(OCC(O)CNC(C)C)cc1 (stereo unspecified) | inactive | – |
| c1cc(CN2CCCCC2)cc(OCCCNc2nc3ccccc3s2)c1 | inactive | – |
| O=C(CCNNC(=O)c1ccncc1)NCc1ccccc1 | inactive | – |

Reference: PubChem BioAssay (NCATS)
